Source: PubChem BioAssay (NCI)
About 79,000 compounds went through this panel and 15% of them were active in at least one assay; those are over-represented in the sample as a whole. Cut-off read from the data, not from the text of the source: active = growth inhibition above about 70%; inactive = the rest.

What was measured:
[1] = NCI Yeast Anticancer Drug Screen. Data for the sgs1 strain (AID 173);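 note: 0% = growth of vehicle-only control cultures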; conditions: S. cerevisiae sgs1 mutant, hits give high values
In short: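 Yeast mutant strains carrying defined defects in DNA damage repair or cell cycle control were exposed to test compounds. Growth inhibition was scored against vehicle-treated controls.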

[2] = NCI Yeast Anticancer Drug Screen. Data for the mlh1 rad18 strain (AID 175); conditions: S. cerevisiae mlh1 rad18 strain growth inhibition, hits give high values
In short: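 Growth inhibition of the yeast strain was measured after compound exposure and expressed relative to vehicle-treated controls. The strain carries defined defects in DNA damage repair.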

[3] = NCI Yeast Anticancer Drug Screen. Data for the rad18 strain (AID 177); conditions: S. cerevisiae rad18 mutant growth inhibition, hits give high values
In short: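 Yeast carrying a defined DNA damage repair alteration were exposed to compounds. Growth inhibition was expressed relative to vehicle-treated controls.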

Measured: growth inhibition

CC1=CN2C(c3ccccc3)=NON(c3ccc(C)cn3)C2C=C1 (stereo not drawn)
inactive: [1]; at 1.2 µM -23% | [1]; at 3.7 µM -16% | [1]; at 11.0 µM -2% | [1]; at 33.0 µM -7% | [1]; at 100.0 µM 2% | [2]; at 5.0 µM (retest, dose inferred, filed as 0.5) -15% | [2]; at 50.0 µM (retest, dose inferred, filed as 5.0) 50% | [2]; at 50.0 µM 1.65% | [3]; at 1.2 µM 3% | [3]; at 3.7 µM 3% | [3]; at 11.0 µM -1% | [3]; at 33.0 µM 1% | [3]; at 100.0 µM -7%
